High-throughput results from PubChem.
3T3 cytotox: kills NIH 3T3 cells; NIH 3T3 viability, CellTiter-Glo ATP luminescence, 48-72 h; Potency, µM (doses to about 96.7 µM), inactives show at the top dose activity change, negative = cytotoxicity, most hits filed as inhibitors; 94,000 compounds, 4.3% hits; further: nearly all actives have a fitted effect of over 55% in size
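Luminescent ATP readout (CellTiter-Glo, 10 min RT) after 48 or 72 hr compound exposure of NIH 3T3 cells seeded at 400 cells/well in 1536-well format; quantitative HTS.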
GPT2 inh: blocks human glutamate pyruvate transaminase 2. 100,000 compounds, 0.25% hits. AID 1671188. Potency, µM (titrated, usually from 57.7 µM), for inactives: at the top dose activity change, negative = inhibition, usual class: inhibitors. Q8TD30. Recombinant GPT2, coupled pyruvate oxidase/HRP Amplex Red fluorescence; further: nearly all actives have a fitted effect of over 60% in size
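Fluorescence read-out: pyruvate from GPT2 turnover coupled to pyruvate oxidase, HRP and Amplex Red (0.2mM ThPP, 0.2U/mL PO and HRP, 50uM Amplex final). Substrates 250uM a-KG, 2mM L-alanine; enzyme 10ng/uL; 30 min RT.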
Luciferase inh: inhibitors of firefly (Photinus pyralis) luciferase; Potency, µM (series often up to 115 µM), actives largely listed as inhibitors; purified P. pyralis luciferase, luminescence, biochemical; 76,000 compounds, 2.5% hits; AID 1347043; further: nearly all actives have a fitted effect of over 65% in size
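Purified P. pyralis luciferase (10nM final) in 50mM Tris acetate pH 7.5, 10mM Mg acetate, 0.01% Tween-20, 0.05% BSA with 10uM D-luciferin and 10uM ATP. Compounds titrated qHTS. Luminescence imaged on CCD.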
HEK cytotox: kills HEK 293 cells. 94,000 compounds, 6.6% hits. AID 1345083. Potency, µM (top dose mostly 115 µM), inactives show top-dose activity change, negative = cytotoxicity, actives largely listed as inhibitors. HEK 293 viability, ATP luminescence (CellTiter-Glo), 48-72 h; further: nearly all actives have a fitted effect of over 60% in size
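HEK 293 cells at 250 cells/well were exposed to compounds by pintool transfer for 48 or 72 hr at 37 degree Celsius, 5% CO2. Viability was read as ATP-coupled luminescence with CellTiter-Glo after 10 min at room temperature.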
hNpr1 antagonist: antagonists of human natriuretic peptide receptor Npr1. HEK293 hNpr1 GloSensor cGMP, ANP-stimulated luminescence. AID 1347048. Potency, µM (doses to about 46.3 µM), for the others: at the highest dose activity change, negative = inhibition, usual class: inhibitors. P16066. 76,000 compounds, 1.6% hits; calls by dose curve; further: nearly all actives have a fitted effect of over 60% in size
Target sequence (P16066 whole entry, looked up): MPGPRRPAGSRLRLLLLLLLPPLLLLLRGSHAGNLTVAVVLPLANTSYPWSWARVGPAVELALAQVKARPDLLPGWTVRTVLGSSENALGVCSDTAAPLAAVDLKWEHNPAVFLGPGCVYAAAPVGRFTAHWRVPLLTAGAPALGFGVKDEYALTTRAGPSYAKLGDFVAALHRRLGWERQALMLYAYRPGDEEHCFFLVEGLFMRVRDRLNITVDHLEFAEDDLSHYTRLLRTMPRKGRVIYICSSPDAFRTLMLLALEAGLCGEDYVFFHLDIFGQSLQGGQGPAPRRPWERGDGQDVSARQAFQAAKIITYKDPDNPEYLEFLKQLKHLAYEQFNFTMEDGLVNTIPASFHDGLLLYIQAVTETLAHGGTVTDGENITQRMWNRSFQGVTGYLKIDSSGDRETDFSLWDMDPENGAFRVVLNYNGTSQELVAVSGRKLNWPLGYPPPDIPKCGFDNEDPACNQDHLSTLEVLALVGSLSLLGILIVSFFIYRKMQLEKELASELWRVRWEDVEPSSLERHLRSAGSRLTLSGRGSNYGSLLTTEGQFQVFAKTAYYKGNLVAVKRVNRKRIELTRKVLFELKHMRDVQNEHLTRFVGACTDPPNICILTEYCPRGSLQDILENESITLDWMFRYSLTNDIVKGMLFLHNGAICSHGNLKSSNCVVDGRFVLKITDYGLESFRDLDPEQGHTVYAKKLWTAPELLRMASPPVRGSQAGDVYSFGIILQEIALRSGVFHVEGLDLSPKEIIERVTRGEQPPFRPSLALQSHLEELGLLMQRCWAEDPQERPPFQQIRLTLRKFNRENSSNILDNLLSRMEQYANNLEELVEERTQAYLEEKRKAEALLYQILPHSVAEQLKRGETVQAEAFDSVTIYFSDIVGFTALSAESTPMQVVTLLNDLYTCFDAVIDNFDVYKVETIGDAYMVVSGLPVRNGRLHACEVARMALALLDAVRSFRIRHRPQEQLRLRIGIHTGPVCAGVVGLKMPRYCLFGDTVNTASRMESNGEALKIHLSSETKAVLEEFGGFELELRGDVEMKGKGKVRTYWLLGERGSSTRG
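Compound pre-incubated 30 min at room temperature on GloSensor-loaded HEK293 cells stably carrying hNpr1 and the pGS-40F cGMP biosensor. Stimulation uses hNppA at 0.1 nM final; luminescence is taken at baseline and 20 min post-agonist.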
An asterisk follows results filed as active; [ ] = remark or other dose. In the library only some 10% were active in any assay of this set; here they are far more common. Unless noted, the call rests on the fitted dose curve; in most records, active means well fitted curve in the direction sought with a large enough effect; inconclusive means small, poorly fitted or top-dose-only effect, or another doubt; inactive means no such curve, though single readings can be large; an effect the other way counts as inactive or inconclusive. On the % scale 0 is the no-effect control and ±100 the full control effect; potency means the concentration at half of the fitted maximal effect.

How did Cc1ccc(C(=O)N2CCC3(CC2)c2nccn2-c2ccccc2CN3CC(C)C)cc1F do in these assays?
3T3 cytotox: 35.5µM*; GPT2 inh: 3.7%; Luciferase inh: inactive; HEK cytotox: 35.5µM*; hNpr1 antagonist: -20.3%

How did CC12CCC3C(C1)c1c(cc(O)c(C(=O)c4ccccc4)c1OC3(C)C)O2 (centres undefined) do in these assays?
GPT2 inh: -13.3%[27.3 µM]

How did Cc1ccc(C(=O)NC[C@H]2C[C@@H]3CCN2C[C@@H]3c2cc(-c3cccs3)nn2C)cc1 do in these assays?
3T3 cytotox: 112µM*; GPT2 inh: -8.2%[88.5 µM]; Luciferase inh: inactive; HEK cytotox: inconclusive; hNpr1 antagonist: 1.6%[70.6 µM]

How did COc1cc2c(cc1OCC1CC1)NC(=O)C21CCN(C(=O)c2ccccc2)CC1 do in these assays?
3T3 cytotox: inconclusive; GPT2 inh: -5.9%[88.5 µM]; Luciferase inh: inactive; HEK cytotox: inconclusive; hNpr1 antagonist: 4.3%[70.6 µM]

What do the screens show for `O=C(N1CCCCC1Cc1ccccc1)n1cc(-c2ccc(-c3ccccc3)cc2)nn1` (centres undefined)?
GPT2 inh: -7.3%

What do the screens show for `Cc1ccc(C(=O)NC[C@H]2C[C@@H]3CCN2C[C@@H]3c2cc(C3CCCCC3)nn2C)cc1`?
3T3 cytotox: 35.5µM*; GPT2 inh: -0.8%[88.5 µM]; Luciferase inh: inactive; HEK cytotox: inconclusive; hNpr1 antagonist: -10.9%[70.6 µM]

What do the screens show for `COC1CC(O[C@H]2CC[C@]3(C=O)C4CC[C@]5(C)[C@@H](C6=CC(=O)OC6)CC[C@]5(O)[C@@H]4CC[C@@H]3C2)OC(C)C1O[C@@H]1O[C@H](CO)[C@@H](O[C@@H]2O[C@H](CO)[C@@H](O)[C@H](O)[C@H]2O)[C@H](O)[C@H]1O` (some centres undefined)?
GPT2 inh: -5.6%[17.1 µM]

What do the screens show for `COc1cc2c(cc1-c1cccnc1OC)NC(=O)C21CCN(C(C)=O)CC1`?
3T3 cytotox: inconclusive; GPT2 inh: inactive; Luciferase inh: inactive; HEK cytotox: -31.0%[172 µM]; hNpr1 antagonist: -6.6%[70.6 µM]

How did COc1ncc(-c2cc3c(cc2OC)C2(CCN(C(C)=O)CC2)C(=O)N3)cn1 do in these assays?
3T3 cytotox: 44.7µM*; GPT2 inh: -16.3%[88.5 µM]; Luciferase inh: inactive; HEK cytotox: -9.2%[172 µM]; hNpr1 antagonist: 3.1%[70.6 µM]

What do the screens show for `CC[C@@H](C)[C@H]1C(=O)O[C@H](C(C)C)C(=O)N(C)[C@@H]([C@@H](C)CC)C(=O)O[C@H](C(C)C)C(=O)N(C)[C@@H]([C@H](C)CC)C(=O)O[C@H](C(C)C)C(=O)N1C`?
GPT2 inh: -1.8%[17.1 µM]

Results for CC(C)CCN(C1CCNCC1)C1CCOCC1 ?
3T3 cytotox: -2.8%; GPT2 inh: inactive; Luciferase inh: inactive; HEK cytotox: -15.1%; hNpr1 antagonist: 2.5%

What do the screens show for `Cn1nc(C2CCCCC2)cc1[C@H]1CN2CC[C@H]1C[C@@H]2CNC(=O)c1ccc2c(c1)OCO2`?
3T3 cytotox: inconclusive; GPT2 inh: -5.8%; Luciferase inh: inactive; HEK cytotox: inconclusive; hNpr1 antagonist: -1.8%

How did COc1cc2c(cc1OCC1CC1)NC(=O)C21CCN(Cc2nccs2)CC1 do in these assays?
3T3 cytotox: inconclusive; GPT2 inh: -13.5%[88.5 µM]; Luciferase inh: inactive; HEK cytotox: inconclusive; hNpr1 antagonist: -11.7%[70.6 µM]

Results for COc1ccc(OC)c(S(=O)(=O)NC[C@H]2C[C@@H]3CCN2C[C@@H]3c2cc(-c3cccs3)nn2C)c1 ?
3T3 cytotox: 79.4µM*; GPT2 inh: 0.7%; Luciferase inh: inactive; HEK cytotox: inconclusive; hNpr1 antagonist: -15.0%

What do the screens show for `COc1cc2c(cc1OCc1ccncc1)NC(=O)C21CCN(CC2CC2)CC1`?
3T3 cytotox: 100µM*; GPT2 inh: 0.7%[88.5 µM]; Luciferase inh: inactive; HEK cytotox: -22.7%[172 µM]; hNpr1 antagonist: 6.2%[70.6 µM]

Results for COc1cc2c(cc1OCc1ccncc1)NC(=O)C21CCN(C(=O)c2cccnc2)CC1 ?
3T3 cytotox: 35.5µM*; GPT2 inh: 4.8%; Luciferase inh: inactive; HEK cytotox: 4.3%; hNpr1 antagonist: 0.7%

Results for COc1cc2c(cc1OCc1ccccc1)NC(=O)C21CCN(c2cnccn2)CC1 ?
3T3 cytotox: 79.4µM*; GPT2 inh: 2.0%[88.5 µM]; Luciferase inh: inactive; HEK cytotox: 63.1µM*; hNpr1 antagonist: -26.9%[70.6 µM]

What do the screens show for `Cn1nc(C2CCCCC2)cc1[C@H]1CN2CC[C@H]1C[C@@H]2CNC(=O)Nc1ccccc1`?
3T3 cytotox: 28.2µM*; GPT2 inh: -6.6%[88.5 µM]; Luciferase inh: inactive; HEK cytotox: 31.6µM*; hNpr1 antagonist: 3.2%[70.6 µM]

How did COc1cc2c(cc1OCc1ccccc1)NC(=O)C21CCN(c2nc(C)cnc2C)CC1 do in these assays?
3T3 cytotox: inconclusive; GPT2 inh: -10.5%; Luciferase inh: inactive; HEK cytotox: 35.5µM*; hNpr1 antagonist: -23.2%

How did COc1cc2c(cc1OCc1ccncc1)NC(=O)C21CCN(Cc2ccccc2O)CC1 do in these assays?
3T3 cytotox: inconclusive; GPT2 inh: inactive; Luciferase inh: inactive; HEK cytotox: 44.7µM*; hNpr1 antagonist: -23.0%

How did COc1cc2c(cc1OCc1ccccc1)NC(=O)C21CCN(CC2CC2)CC1 do in these assays?
3T3 cytotox: 31.6µM*; GPT2 inh: 2.9%[88.5 µM]; Luciferase inh: inconclusive; HEK cytotox: 39.8µM*; hNpr1 antagonist: -1.3%[70.6 µM]

How did CC(C)CN1Cc2ccccc2-n2ccnc2C12CCN(C(=O)C(C)C)CC2 do in these assays?
3T3 cytotox: -22.3%; GPT2 inh: -16.0%; Luciferase inh: inactive; HEK cytotox: inconclusive; hNpr1 antagonist: -2.7%

Results for CCOC(=O)[C@H]1CN(C(=O)NCc2ccccc2)[C@]2(C)C(=O)N(CCOC)c3ccccc3[C@H]12 ?
3T3 cytotox: inconclusive; GPT2 inh: -12.9%[27.3 µM]; HEK cytotox: -5.1%[57.5 µM]

What do the screens show for `CC(C)=CCC[C@]1(C)C=Cc2c(O)c3c(c(CC=C(C)C)c2O1)O[C@]12C(=C[C@@H]4CC1C(C)(C)O[C@@]2(C/C=C(/C)C(=O)O)C4=O)C3=O`?
GPT2 inh: inactive

How did CCOC(=O)[C@H]1CN(C(=O)c2cccs2)[C@]2(C)C(=O)N(CC3CC3)c3ccccc3[C@H]12 do in these assays?
3T3 cytotox: inconclusive; GPT2 inh: inactive; HEK cytotox: inconclusive

Results for COc1cc2c(cc1OCC1CC1)NC(=O)C21CCN(C(=O)c2cccc(C#N)c2)CC1 ?
3T3 cytotox: inconclusive; GPT2 inh: 4.6%[88.5 µM]; Luciferase inh: inactive; HEK cytotox: 79.4µM*; hNpr1 antagonist: 0.1%[70.6 µM]

Results for COc1cc2c(cc1OCc1ccccc1)NC(=O)C21CCN(Cc2ccccn2)CC1 ?
3T3 cytotox: 89.1µM*; GPT2 inh: inactive; Luciferase inh: inactive; HEK cytotox: 79.4µM*; hNpr1 antagonist: 5.3%[70.6 µM]
